The supplement of paper PMC10681739

Each sequence was assayed against T1, ETS1 (UniProt P14921) (assay: ETS1 binding intensity (PBM fluorescence) in presence of RUNX1, normalised to ETS1-only experiment (arbitrary fluorescence units); higher = stronger binding). Details: ETS1 concentration 1 nM; RUNX1 concentration 25 nM.
T1 sequence: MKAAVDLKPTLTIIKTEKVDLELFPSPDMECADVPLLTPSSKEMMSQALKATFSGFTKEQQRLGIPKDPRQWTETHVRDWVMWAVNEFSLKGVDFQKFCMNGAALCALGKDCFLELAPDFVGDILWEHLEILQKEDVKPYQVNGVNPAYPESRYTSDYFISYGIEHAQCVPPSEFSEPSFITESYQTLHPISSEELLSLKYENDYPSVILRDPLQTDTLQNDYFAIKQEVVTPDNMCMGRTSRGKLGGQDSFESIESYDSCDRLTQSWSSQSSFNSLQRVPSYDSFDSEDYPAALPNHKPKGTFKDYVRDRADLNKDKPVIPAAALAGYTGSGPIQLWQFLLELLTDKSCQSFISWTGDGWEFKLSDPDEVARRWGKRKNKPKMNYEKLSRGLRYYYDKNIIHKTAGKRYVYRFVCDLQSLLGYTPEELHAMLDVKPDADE
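Throughout, for RUNX1 binding intensity (PBM fluorescence) in presence of ETS1, normalised to RUNX1-only experiment: Full-length recombinant human ETS1 or RUNX1 bound to double-stranded 36-bp genomic probes on microarrays, detected by protein-specific primary antibody and Alexa488 secondary, spot fluorescence as median of four replicate spots.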

Row | Sequence | ETS1 binding intensity
1 | CAGATCCGGCGTGGACGAAGCTCGGGAACCACAACA | 456
2 | GAGTACAGGAAATGCAAAGTAAAACCACAGTGAGAT | 4550
3 | CGGGGATGGGATTTCCGGTGGTTTTTCTTCACTTTC | 4760
4 | GTGAGCCTGTAAAGGAAATTGAGGTTATGTGGCTCA | 1770
5 | CTTCTTTCCAGAGGATGTGGCTTCAGCGGGAGAGCT | 1830
6 | GAGACAGGAAATGTAGACTTGAGTCCTGTGGTAAAC | 6740
7 | GATGGGCGAGTCAGGAAACCACAGCTCTGAGGGTGG | 1190
8 | CACTTCCTGCCCTCTTCCACTTTCAAAACCACATCA | 1850
9 | AGCCACATCCTGGACAAAAGCTGTGGTCTAGTAACC | 556
10 | CCGCCGCGACACTTCCGGCGGCCACCACAGGGTATT | 3020
11 | ACTCGGGAATGTCCGGTCGTGGTAAGCAGGGTGGCA | 529
12 | GTTCTTCCACGTCCGCGTTACCCACAACGGCAGTGG | 606
13 | TACAGGAACTTCCTGCGCGGCTGCTGTGGTTGCGAG | 1350
14 | GCTCGGAAATACCAATATTGGGCTGTGGTATTTGAA | 626
15 | GTTGTCTTCTTCCTGAGTAAACCGCAGTGCAGAGAA | 1120
16 | GATTTGTCACAGGAAGTACCCACAGGCCAAGAAGTG | 5790
17 | GCCCAGGAAGTGGGTACAAAATGAGCCACAAGACCT | 839
18 | CCTCCCGACCGGAAGCCCCGCCACAGAGCGGGTTGT | 8570
19 | AGGCTGTGGCGGAAGTGGTCGCGTTACCGCTTGTTT | 12100
20 | TTTACAGGAAATTACAGGGGTTAAACCAAACCACAA | 1140

Row | Sequence | ETS1 binding intensity
21 | AAACCCTGAGTAATCGGAAGTGGTTAGGAGTGAGAG | 6580
22 | TCCTTTTCCGGTGGCGGCGCCGCGCGGTGAGGTTGT | 615
23 | GGGTGCAGACGGGAAGTTGCGGCTGCCAGCGAAGCT | 2530
24 | GTAAAAGAGGAAGTAACACCTCCTTGCGGTTGAGAC | 6840
25 | TTGGAAACAGACAGGAAGCCACAGGCAGTAAACATT | 3670
26 | GAGCAGTGGTGGGAAATGTGGGGTTGGGGGTAAAGG | 390
27 | AGGACCGGAAGTGCCCGAGGGCGGCCGCAGAACGGT | 16700
28 | GGACGCTTCCGGTGGAAGGGAGCTGTTGCGGGGCTT | 1660
29 | AACTAGGCTTTTCTTTCCTGTGGTCCTTAAGGAGGC | 329
30 | CCTGTTTCCTGCCATCTGCCCTTCCTTTGTGGTCAA | 1260
31 | CAGGCACACATCCGGGAGCGGCCTGCGCCGCAAGGC | 661
32 | CCACCCTCCGTCCGGCCGCGACCGCGAGGAGGAAGA | 1060
33 | GCACCACCGGAAGTAGGGCTCAACCACCGCTCATTT | 13400
34 | TTCTTCCGGCAACTGCTGCTGAGGCTGCGGTGGCGG | 899
35 | GCCACACAGGCAGGAAAGCCACAGCCCACGTCTCCG | 378
36 | CAGGGTGGAAACAGGAAGAGAAACCACACTTAACCT | 7190
37 | ATTTAGGAGGAAGTTTCCAGTACCACAACCTCACAG | 709
38 | TACTACTTACCAGCAGGATGTGGTCCCTGCCCACTG | 7040
39 | TCCCTAAGTCACATCCTGTGGGCAAAGGCCCTAGCA | 935

Each sequence was assayed against RUNX1 (UniProt Q01196) (assay: RUNX1 binding intensity (PBM fluorescence) in presence of ETS1, normalised to RUNX1-only experiment (arbitrary fluorescence units); higher = stronger binding). Details: RUNX1 concentration 2 nM; ETS1 concentration 25 nM.
RUNX1, sequence (Q01196 whole entry): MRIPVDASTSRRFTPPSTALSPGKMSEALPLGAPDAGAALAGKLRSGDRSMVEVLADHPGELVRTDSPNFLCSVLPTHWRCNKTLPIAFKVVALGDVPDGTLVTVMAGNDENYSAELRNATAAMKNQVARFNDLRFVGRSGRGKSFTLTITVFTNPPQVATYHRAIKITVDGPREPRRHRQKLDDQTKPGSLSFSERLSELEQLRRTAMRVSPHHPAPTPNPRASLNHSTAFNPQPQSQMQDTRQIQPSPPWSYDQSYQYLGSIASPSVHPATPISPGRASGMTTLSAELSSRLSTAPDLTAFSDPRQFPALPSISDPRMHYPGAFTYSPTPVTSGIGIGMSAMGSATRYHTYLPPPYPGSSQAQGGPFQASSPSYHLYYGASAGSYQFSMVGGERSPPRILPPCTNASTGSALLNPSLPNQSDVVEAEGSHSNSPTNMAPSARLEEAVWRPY
Method: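 Cooperative gcPBM on 36-bp genomic probes with neighbouring ETS1 and RUNX1 sites. Recombinant human RUNX1 (2 nM) was incubated alone or with ETS1 (25 nM) and detected with anti-RUNX1 antibody plus Alexa488 secondary. Values are medians over 4 replicate spots; the RUNX1+ETS1 data were normalised to the RUNX1-only data. The probes sit in constant array flanks that are not printed.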

Row | Sequence | RUNX1 binding intensity
40 | CAGATCCGGCGTGGACGAAGCTCGGGAACCACAACA | 1150
41 | GAGTACAGGAAATGCAAAGTAAAACCACAGTGAGAT | 1850
42 | CGGGGATGGGATTTCCGGTGGTTTTTCTTCACTTTC | 3240
43 | GTGAGCCTGTAAAGGAAATTGAGGTTATGTGGCTCA | 864
44 | CTTCTTTCCAGAGGATGTGGCTTCAGCGGGAGAGCT | 1030
45 | GAGACAGGAAATGTAGACTTGAGTCCTGTGGTAAAC | 1260
46 | GATGGGCGAGTCAGGAAACCACAGCTCTGAGGGTGG | 1300
47 | CACTTCCTGCCCTCTTCCACTTTCAAAACCACATCA | 9880
48 | AGCCACATCCTGGACAAAAGCTGTGGTCTAGTAACC | 2020
49 | CCGCCGCGACACTTCCGGCGGCCACCACAGGGTATT | 2500
50 | ACTCGGGAATGTCCGGTCGTGGTAAGCAGGGTGGCA | 1680
51 | GTTCTTCCACGTCCGCGTTACCCACAACGGCAGTGG | 1090
52 | TACAGGAACTTCCTGCGCGGCTGCTGTGGTTGCGAG | 1680
53 | GCTCGGAAATACCAATATTGGGCTGTGGTATTTGAA | 953
54 | GTTGTCTTCTTCCTGAGTAAACCGCAGTGCAGAGAA | 6380
55 | GATTTGTCACAGGAAGTACCCACAGGCCAAGAAGTG | 1260
56 | GCCCAGGAAGTGGGTACAAAATGAGCCACAAGACCT | 1610
57 | CCTCCCGACCGGAAGCCCCGCCACAGAGCGGGTTGT | 2420
58 | AGGCTGTGGCGGAAGTGGTCGCGTTACCGCTTGTTT | 3760
59 | TTTACAGGAAATTACAGGGGTTAAACCAAACCACAA | 1820

Row | Sequence | RUNX1 binding intensity
60 | AAACCCTGAGTAATCGGAAGTGGTTAGGAGTGAGAG | 1310
61 | TCCTTTTCCGGTGGCGGCGCCGCGCGGTGAGGTTGT | 1880
62 | GGGTGCAGACGGGAAGTTGCGGCTGCCAGCGAAGCT | 1270
63 | GTAAAAGAGGAAGTAACACCTCCTTGCGGTTGAGAC | 3280
64 | TTGGAAACAGACAGGAAGCCACAGGCAGTAAACATT | 978
65 | GAGCAGTGGTGGGAAATGTGGGGTTGGGGGTAAAGG | 843
66 | AGGACCGGAAGTGCCCGAGGGCGGCCGCAGAACGGT | 1320
67 | GGACGCTTCCGGTGGAAGGGAGCTGTTGCGGGGCTT | 1950
68 | AACTAGGCTTTTCTTTCCTGTGGTCCTTAAGGAGGC | 1020
69 | CCTGTTTCCTGCCATCTGCCCTTCCTTTGTGGTCAA | 6290
70 | CAGGCACACATCCGGGAGCGGCCTGCGCCGCAAGGC | 1560
71 | CCACCCTCCGTCCGGCCGCGACCGCGAGGAGGAAGA | 1130
72 | GCACCACCGGAAGTAGGGCTCAACCACCGCTCATTT | 1980
73 | TTCTTCCGGCAACTGCTGCTGAGGCTGCGGTGGCGG | 2050
74 | GCCACACAGGCAGGAAAGCCACAGCCCACGTCTCCG | 885
75 | CAGGGTGGAAACAGGAAGAGAAACCACACTTAACCT | 1070
76 | ATTTAGGAGGAAGTTTCCAGTACCACAACCTCACAG | 788
77 | TACTACTTACCAGCAGGATGTGGTCCCTGCCCACTG | 1250
78 | TCCCTAAGTCACATCCTGTGGGCAAAGGCCCTAGCA | 1570
